Laboratory results published in ChEMBL document CHEMBL1157539, “Thousands of chemical starting points for antimalarial lead identification” (Nature, 2010).

Assays:
Assay type in all cases: functional
Plasmodium falciparum [1] = experiment: GSK_TCMDC: Inhibition of Plasmodium falciparum 3D7 in whole red blood cells, using parasite LDH activity as an index of growth. Test compounds present at 2uM
Plasmodium falciparum [2] = experiment: GSK_TCMDC: Inhibition of Plasmodium falciparum Dd2 in whole red blood cells, using parasite LDH activity as an index of growth. Test compounds present at 2uM
HepG2 = experiment: GSK_TCMDC: Percent inhibition of human HepG2 cell line. Test compounds present at 10uM.

Compound: CCCCOc1cc2c(cc1OCC)C(C=Cc1ccc(Cl)cc1Cl)=NCC2.Cl
- Inhibition (Plasmodium falciparum [1]): 97%
- Inhibition (Plasmodium falciparum [2]): 95%
- Inhibition (HepG2): 0%

Compound: COc1ccc(NC(=O)[C@H](CC(C)C)Nc2cc(C)nc(NCCc3ccccc3OC)n2)cc1.O=C(O)C(F)(F)F
- Inhibition (Plasmodium falciparum [1]): 99%
- Inhibition (Plasmodium falciparum [2]): 68%
- Inhibition (HepG2): 9%

Compound: COc1ccc2nccc([C@@H](O)CN3CCC(NCc4ccc5c(c4)NC(=O)C(C)(C)O5)CC3)c2c1.O=C(O)C(=O)O
- Inhibition (Plasmodium falciparum [1]): 100%
- Inhibition (Plasmodium falciparum [2]): 70%
- Inhibition (HepG2): 6%

Compound: COc1ccccc1C1CCN(C2CCC(NC(=O)/C=C/c3cc(F)cc(C(F)(F)F)c3)CC2)CC1 (stereo not given)
- Inhibition (Plasmodium falciparum [1]): 98%
- Inhibition (Plasmodium falciparum [2]): 57%
- Inhibition (HepG2): 92%

Compound: CN(C)CCN1CCN(CCCN2c3ccccc3Sc3ccc(C(F)(F)F)cc32)CC1.Cl
- Inhibition (Plasmodium falciparum [1]): 99%
- Inhibition (Plasmodium falciparum [2]): 61%
- Inhibition (HepG2): 98%

Compound: CN(C)CCN(Cc1ccccc1-c1ccc(CNCCc2ccccc2)cc1)C(=O)c1ccccc1.O=C(O)C(F)(F)F
- Inhibition (Plasmodium falciparum [1]): 95%
- Inhibition (Plasmodium falciparum [2]): 97%
- Inhibition (HepG2): 81%

Compound: Cc1cc(=O)c(-c2ccc(OCc3ccc(OC(F)(F)F)cc3)cc2)c(C)[nH]1
- Inhibition (Plasmodium falciparum [1]): 97%
- Inhibition (Plasmodium falciparum [2]): 92%
- Inhibition (HepG2): 3%

Compound: Cl.c1ccc(Oc2ccc(Nc3ccnc(Nc4ccc(OCCN5CCCCC5)cc4)n3)cc2)cc1
- Inhibition (Plasmodium falciparum [1]): 97%
- Inhibition (Plasmodium falciparum [2]): 66%
- Inhibition (HepG2): 23%

Compound: CC(C)CNC(=O)c1cncc(-c2cccc(CNC3Cc4ccccc4C3)c2)c1.O=C(O)C(F)(F)F
- Inhibition (Plasmodium falciparum [1]): 100%
- Inhibition (Plasmodium falciparum [2]): 19%
- Inhibition (HepG2): 4%

Compound: Cc1cc(=NN=Cc2cccc(F)c2)c2ccc(F)cc2[nH]1
- Inhibition (Plasmodium falciparum [1]): 100%
- Inhibition (Plasmodium falciparum [2]): 99%
- Inhibition (HepG2): 2%
